34 compounds from PubChem BioAssay AID2810 (NMMLSC, 2010) can be followed below.

This assay can be described thus: modulators of CD8 T cell-vesicle binding, confirmation, cherry-picked primary hits, two concentrations (AID 2810).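 On percent response (vesicle binding): ratio of mean FL2 vesicle stain of CD8+ cells to that row's control.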 The following applies: 2C CD8+ T cell-vesicle binding, flow cytometry; for double positive events: CD8+/vesicle+ events. (In general: Flow cytometry measures light scatter and fluorescence of single cells or particles in a stream.)
[1] abbreviates: at 15.4 µM, stronger effect = lower value.

SMILES strings stand for the structures. The campaign covered roughly 1,200 compounds. About 65 (5%) were called active.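 How the source made its calls: active means at either tested dose, response and 90th-percentile vesicle-stain brightness of CD8 cells under set limits and under 9% cells vesicle-bound; inactive means the rest.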 For the sample, actives were picked, then their nearest neighbours and some compounds at random.

For the compound `Cc1cc(C)cc(NC(=O)CC23CC4CC(C2)CC(n2nnc(C)n2)(C4)C3)c1`, the double positive events is 6.1% (at 7.7 µM) and 35.3% under setting [1]. The percent response (vesicle binding) runs as follows: under setting [1], 236% (inactive); (response, at 7.7 µM) 200%.
The corresponding values for `COCCNC(=O)c1c[nH]c2ccc(OC)cc2c1=O` are 18.7%, 13.1%, 154% (inactive) and 563%.
In the same order, the values of `Cc1ccccc1N=C1SC(CC(=O)Nc2ccc3ccccc3c2)C(=O)N1Cc1ccccn1` (stereo unspecified) are 8.6%, 25.6%, 157% (inactive) and 148%.
`COc1cc(CNCCc2ccc(S(N)(=O)=O)cc2)ccc1OCC(=O)N1CCCCC1`: the double positive events was determined as 11.5% (at 7.7 µM) and 19.2% under setting [1]. For the same compound, the percent response (vesicle binding) runs as follows: under setting [1], 229% (inactive); (response, at 7.7 µM) 370%.
In the same order, the values of `Cc1ccc(C)c(OC(=O)c2cncc(Br)c2)c1` are 18.1%, 15.8%, 147% (inactive) and 268%.
Turning to `COc1cc(CC(=O)OCC(=O)NCc2ccc(C)cc2)cc(OC)c1OC`, the double positive events came to 12.7% (at 7.7 µM) and 21.2% under setting [1]. The percent response (vesicle binding) is, setting by setting: under setting [1], 138% (inactive); (response, at 7.7 µM) 165%.
In the same order, the values of `COc1ccc([C@H]2CC(=O)C=C(/C=C/c3ccccc3)C2)cc1` are 19.1%, 3.3%, 36.9% (active) and 286%.
In the same order, the values of `CN(CC(=O)Nc1cccc(F)c1)C(=O)c1ccc(S(=O)(=O)N2CCCC2)cc1` are 28.6%, 10.5%, 176% (inactive) and 275%.
In the same order, the values of `CCCCNS(=O)(=O)c1ccc(OCC(=O)OC)cc1` are 14.8%, 20%, 106% (inactive) and 517%.
On to `COc1ccc(CN2C(=O)C(C)Nc3ncnc(N4CCN(c5ccccn5)CC4)c32)cc1` (stereo unspecified), for which the double positive events by setting is: (at 7.7 µM) 8.2%; under setting [1], 4.1%. Moreover, the percent response (vesicle binding) was 33.1% (active) under setting [1] and 235% (response, at 7.7 µM).
The corresponding values for `COc1ccccc1NS(=O)(=O)c1ccc(C)c(NC(=O)c2ccc(S(=O)(=O)N3CCCCCC3)cc2)c1` are 11.9%, 35.5%, 332% (inactive) and 182%.
The corresponding values for `CCOc1ccccc1NC(=O)c1ccc(F)c(S(=O)(=O)N2CCC3(CC2)OCCO3)c1` are 16.8%, 14.7%, 94.2% (inactive) and 132%.
The corresponding values for `Cc1noc(C)c1COc1ccc(C(=O)NCc2cccs2)cc1` are 6.2%, 22.1%, 165% (inactive) and 120%.
With `COc1ccc([C@H]2CC(=O)C=C(c3cccc(Cl)c3)C2)cc1`, the double positive events runs as follows: (at 7.7 µM) 37.2%; under setting [1], 4.7%. In addition, the percent response (vesicle binding) runs as follows: under setting [1], 129% (inactive); (response, at 7.7 µM) 315%.
In the same order, the values of `C=CCN(c1ccc(Br)cc1C(=O)OC)S(C)(=O)=O` are 29.1%, 2.3%, 35.1% (active) and 465%.
The corresponding values for `CCSc1ncnc2sc(C)c(C)c12` are 7.6%, 17.4%, 318% (inactive) and 354%.
In the same order, the values of `CCc1c(O)cc2n(c1=O)-c1ccccc1C2(C)C` are 9.3%, 17.9%, 444% (inactive) and 485%.
Regarding `CN(C)S(=O)(=O)c1ccc(NC(=O)c2ccc([N+](=O)[O-])cc2)cc1`, the double positive events (at 7.7 µM) worked out at 25.4% and the double positive events under setting [1] amounted to 22.8%. The percent response (vesicle binding) is 217% (inactive) under setting [1] and 312% (response, at 7.7 µM).
In turn, `CCOC(=O)C(c1ccccc1)N1CCN(c2ccc(OC)cc2)CC1` (stereo unspecified) had a double positive events (at 7.7 µM) of 13.2% and a double positive events under setting [1] of 29.9%. For the same compound, the percent response (vesicle binding) under setting [1] was 388% (inactive) and the percent response (vesicle binding) (response, at 7.7 µM) is 255%.
In the same order, the values of `O=C(c1ccco1)N1CCN(C(c2ccccc2Cl)c2nnnn2Cc2ccco2)CC1` (stereo unspecified) are 15.1%, 6.3%, 40.7% (active) and 456%.
The corresponding values for `O=C(O)c1ccc(N2C(=O)CC(SC(=Nc3ccccc3)Nc3ccccc3)C2=O)cc1` (stereo unspecified) are 19.3%, 18.5%, 276% (inactive) and 663%.
On to `CSCCC(NC(=O)c1ccc(=O)n(C)n1)c1nc2ccccc2[nH]1` (stereo unspecified), for which the double positive events is 14.9% (at 7.7 µM) and 0.9% under setting [1]. Further, the percent response (vesicle binding) is 42% (active) under setting [1] and 254% (response, at 7.7 µM).
In the same order, the values of `O=C(c1ccc(Cn2c(=S)[nH]c3ccccc3c2=O)cc1)N1CCN(c2ccccn2)CC1` are 8.9%, 7%, 222% (inactive) and 465%.
The corresponding values for `COc1ccc(NS(=O)(=O)c2cc(NC(=O)C3CC3)ccc2N2CCCCC2)cc1` are 9.3%, 3.4%, 36.1% (active) and 138%.
As to `Cc1ccc(N(CC(O)CN2CCCC2)S(=O)(=O)c2ccc(C)cc2)cc1` (stereo unspecified), the double positive events came out at 24.2% (at 7.7 µM) and 34.6% under setting [1]. Moreover, the percent response (vesicle binding) under setting [1] is 136% (inactive) and the percent response (vesicle binding) (response, at 7.7 µM) was found to be 325%.
Take `Cc1oc(-c2ccccc2)nc1Cn1cccc1C1=NC(c2ccccc2)CO1` (stereo unspecified): the double positive events is, setting by setting: (at 7.7 µM) 13.6%; under setting [1], 14.5%. Further, the percent response (vesicle binding) is 105% (inactive) under setting [1] and 179% (response, at 7.7 µM).
For the compound `CC(C)NC(=O)NC(=O)COC(=O)c1ccc(F)cc1F`, the double positive events was found to be 29.2% (at 7.7 µM) and 19.1% under setting [1]. The percent response (vesicle binding) runs as follows: under setting [1], 385% (inactive); (response, at 7.7 µM) 423%.
In the case of `O=C1CCCc2sccc2N1`, the double positive events by setting is: (at 7.7 µM) 17.6%; under setting [1], 1.1%. The percent response (vesicle binding) under setting [1] was 33.4% (active) and the percent response (vesicle binding) (response, at 7.7 µM) was found to be 308%.
In the same order, the values of `CC(C)c1ccc(NC(=O)NCc2cccnc2)cc1` are 12%, 22.3%, 281% (inactive) and 415%.
The corresponding values for `OC[C@H]1O[C@@H](Oc2ccc3cc(Br)ccc3c2)[C@H](O)[C@@H](O)[C@H]1O` are 14.4%, 27.5%, 389% (inactive) and 493%.
The corresponding values for `C=CCN1C(=O)c2ccc(C(=O)N3CCN(S(=O)(=O)c4cccc(Cl)c4)CC3)cc2C1=O` are 12.4%, 26.8%, 118% (inactive) and 125%.
As for `S=c1sc2c(N3CCOCC3)ncnc2n1-c1ccccc1`, the double positive events is 9.4% (at 7.7 µM) and 12.2% under setting [1]. Moreover, the percent response (vesicle binding) is 206% (inactive) under setting [1] and 355% (response, at 7.7 µM).
In the same order, the values of `O=C(O)C1CCC(Cn2c(SCc3cc(=O)n4cc(Cl)ccc4n3)nc3ccsc3c2=O)CC1` (stereo unspecified) are 29.3%, 9%, 76.3% (inactive) and 339%.
The corresponding values for `CC1=C/C(=C(\c2ccc(O)c(C)c2)c2ccccc2S(=O)(=O)O)C=CC1=O` are 8.5%, 0.5%, 14.6% (active) and 142%.
